Most compounds without a hit are left out; they make up all but 14% or so of the library.
CRE-bla Fsk: modulators of forskolin-stimulated CRE signaling in CHO cells; AID 662; Potency, µM (series often up to 38.2 µM), most hits filed as activators; 2.5% of 71,000 active; CHO CRE-bla reporter (cAMP response element driving beta-lactamase), forskolin EC10, beta-lactamase ratio; active = well fitted activation curve with a large enough effect in the signal ratio, with a control signal flat, not every such curve was filed as active; inconclusive = small, poorly fitted or top-dose-only effect, or effect the other way, or a change in a side signal; the % refers to the signal ratio
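Modulation of forskolin-driven signalling is measured in CHO cells carrying a CRE-controlled beta-lactamase reporter. Cells are stimulated with EC10 NKH 477 in the presence of titrated compound for 3 h at 37 °C, then loaded with CCF4 for 2 h at room temperature.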
4MU fluor: compound fluoresces in the 4-MU spectral region. compound autofluorescence, 340/450 nm, 4-MU equivalents; stronger effect = higher value. max dye-equivalent concentration, M. 11% of 59,000 active. AID 589; in the data active = max dye-equivalent concentration above about 10 nM; inconclusive = mostly about 1.1 nM to 9.6 nM
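Intrinsic fluorescence at 340/450 nm (ex/em) was read after 15 min at room temperature in pH 8.0, 100 mM Tris. Each compound concentration expressed as 4-MU-equivalent concentration from a six-point 4-MU standard series on each plate.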
AID923: qHTS Assay for Allosteric/Competitive Inhibitors of Caspase-1: Spectroscopic Profiling in AFC Spectral Region. compound fluorescence, AFC spectral region (405/520 nm). Potency, µM (highest dose often 57.5 µM), most hits filed as activators. 1.1% of 75,000 active. AID 923, 2007
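Baseline compound fluorescence (AFC region, 405 nm ex/520 nm em) taken from the intercept of kinetic reads with 50 nM caspase-1 and 5 uM Ac-WEHD-AFC; normalized to an on-plate AFC standard curve; compounds titrated up to 57 uM.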
A350 fluor: compound fluoresces in the Alexa 350 spectral region; Compound autofluorescence, 340/450 nm, Alexa 350 dye-equivalents; stronger effect = higher value; max dye-equivalent concentration, M; 11% of 59,000 active; in the data active = max dye-equivalent concentration above about 10 nM; inconclusive = mostly about 1.1 nM to 9.6 nM
HSD17B inhib: HSD17B dehydrogenase inhibition | Q99714 | recombinant HSD17B10, NADH fluorescence kinetic | Potency, µM (series often up to 57.1 µM), most hits filed as inhibitors | 7.6% of 75,000 active | AID 893;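 also: the protocol describes HADH2 (HSD17B10) and not the HSD17B4 of the title; nearly all actives have a fitted effect of over 70% in size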
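Enzyme plus compound, 15 min room temperature; substrate mix added (NAD+ 1 mM, beta-hydroxybutyryl-CoA 90 uM final); plates read kinetically for NADH fluorescence. HADH2 was His-tagged, E. coli-derived, 20 nM.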
HADH2 inh: blocks human hydroxyacyl-CoA dehydrogenase type II; recombinant HADH2, NADH fluorescence, beta-hydroxybutyryl-CoA; Potency, µM (doses to about 57.1 µM), actives largely listed as inhibitors; 3.4% of 73,000 active; AID 886; Q99714; also: nearly all actives have a fitted effect of over 60% in size
Target sequence (Q99714 whole entry, looked up, one chain of several): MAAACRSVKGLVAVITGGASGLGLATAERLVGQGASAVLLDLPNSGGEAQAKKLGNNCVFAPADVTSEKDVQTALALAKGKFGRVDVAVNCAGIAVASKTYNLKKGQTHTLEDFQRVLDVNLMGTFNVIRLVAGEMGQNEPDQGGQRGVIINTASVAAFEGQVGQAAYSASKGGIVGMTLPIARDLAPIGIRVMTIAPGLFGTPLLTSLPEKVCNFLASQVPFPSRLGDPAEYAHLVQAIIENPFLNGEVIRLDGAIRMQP
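E. coli-expressed His-tagged HADH2 tested at 20 nM in alkaline Tris buffer (pH 9.0); oxidation of 90 uM beta-hydroxybutyryl-CoA with 1 mM NAD+ tracked fluorimetrically for 4 min.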
CHO via 24h: reduces CRE-bla CHO cell viability after 24 hours; shares compounds with CRE-bla Fsk; CRE-bla CHO viability, ATP luminescence, 24 h; activity, negative = viability loss, % at 46.1 µM; 120 tested, under 10 active; AID 905
CHO via 40h: reduces CRE-bla CHO cell viability after 40 hours | CRE-bla CHO viability, ATP luminescence, 40 h | shares compounds with CRE-bla Fsk | Potency, µM, usual class: inhibitors | 120 tested, under 10 active | AID 906
CRE-luc potent: confirmation of CRE signaling potentiators in HEK293 CREB reporter cells | shares compounds with CRE-bla Fsk | HEK293 CRE-luc2P, NKH477 EC10 potentiation, luminescence, 4 h | Potency, µM (top dose mostly 38.3 µM), actives largely listed as activators | 80% of 120 active
Large screens that a line does not name were inactive (follow-up assays come after a bar, where shown). Unless noted, calls follow the shape of the dose curve; as a rule, active = well fitted curve in the direction sought with a large enough effect; inconclusive = small, poorly fitted or top-dose-only effect, or another doubt; inactive = no such curve, though single readings can be large; an effect the other way counts as inactive or inconclusive.

CCOC(=O)/C=C1\Nc2ccccc2SC1=O	4MU fluor 4.12e-07M, A350 fluor 4.01e-07M, HSD17B inhib 31.6µM
Cc1ccc2nc(N3CCN(C)CC3)[nH]c2c1	none
CN(C)[C@@H]1C(=O)C(C(N)=O)=C(O)[C@]2(O)C(=O)C3=C(O)c4c(O)cccc4[C@@](C)(O)[C@@H]3C[C@@H]12	CRE-bla Fsk inconclusive (no result: AID923, HSD17B inhib)
COc1cc(CCN)ccc1O	none
Clc1nc(Cl)nc(Cl)n1	none (no result: 4MU fluor, A350 fluor)
CC[C@H]1C(=O)OC[C@@H]1Cc1cncn1C	CRE-bla Fsk inconclusive (no result: AID923, HSD17B inhib)
Nc1nc2ccc(Cl)cc2c2nc(-c3ccco3)nn12	CRE-bla Fsk 0.2µM | CHO via 24h inactive | CHO via 40h inconclusive | CRE-luc potent inconclusive
C=C(C)[C@H]1[C@H]2OC(=O)[C@@H]1[C@]1(O)C[C@H]3O[C@]34C(=O)O[C@H]2[C@]14C	none (no result: AID923, HSD17B inhib)
O=C(Cc1ccccc1)OC(COCc1ccccc1)CN1CCOCC1 (stereo not given)	4MU fluor 8.8e-08M, A350 fluor 1.09e-07M
CN1CCN(c2ccc3nc(-c4ccc5nc(-c6ccc(O)cc6)[nH]c5c4)[nH]c3c2)CC1	CRE-bla Fsk inconclusive, 4MU fluor 1.72e-08M, A350 fluor 1.84e-08M, HSD17B inhib 3.16µM
CN1CC[C@@H]2CN3CCc4cccc(c43)[C@H]2C1	HSD17B inhib 31.6µM (no result: 4MU fluor, A350 fluor)
CC(C)(C)c1cc(C#N)cc(Br)c1OP(=O)(Oc1c(Br)cc(C#N)cc1C(C)(C)C)c1ccccc1	none
Nc1c(C(=O)Nc2ccc([As](=O)(O)O)cc2)cnc2nnnn12	none
Cc1cc(OCC(=O)O)c2c3c(c(=O)oc2c1)CCCC3	CRE-bla Fsk inconclusive, 4MU fluor 3.74e-08M, A350 fluor 4.32e-08M, HSD17B inhib 31.6µM, HADH2 inh 31.6µM
COc1ccc(Cc2nccc3cc(OC)c(OC)cc23)cc1OC	CRE-bla Fsk 0.158µM, 4MU fluor inconclusive, A350 fluor inconclusive | CHO via 24h inconclusive | CHO via 40h inconclusive | CRE-luc potent 0.708µM
CCCOC(=O)[C@@H]1[C@@H](C(=O)O)[C@H]2CC[C@@H]1O2	none
Nc1ccccc1N=Cc1c(O)n(CCC2=CCCCC2)c(=O)[nH]c1=O	CRE-bla Fsk inconclusive, 4MU fluor 2.65e-08M, A350 fluor inconclusive
C=C(C)C(=O)OCC1CO1 (stereo not given)	none (no result: 4MU fluor, A350 fluor)
C(#CCN1CCOCC1)COCc1ccccc1	none
O=C(O)[C@H]1[O][Sb][O][C@@H](C(=O)O)C1O (stereo not given in full)	none
Cc1cc(OCC(=O)Nc2c(C)n(C)n(-c3ccccc3)c2=O)c2c3c(c(=O)oc2c1)CCC3	4MU fluor inconclusive, A350 fluor 1.24e-08M
NS(=O)(=O)C[C-]1C=C[CH]([Sb-]([Cl])([Cl])([Cl])([Cl])[Cl])C=C1.c1ccncc1 (stereo not given)	none
COc1cc([C@@H](O)CN)ccc1O	none

Screening results: PubChem BioAssay, National Center for Advancing Translational Sciences (NCATS)
